# Only some compounds are listed: those with a hit (about 2.5% of all), similar ones and a draw of the others.
# PAX8 reporter = lowers PAX8-driven luciferase in RMG-I cells. RMG-I TPO-luciferase reporter, SteadyGlo, 24 h. inhibition, % at 12.6 µM. 360,000 compounds, 1.2% hits. AID 652154;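 active = mean replicate inhibition at least 60% with every replicate also reaching 60%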;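 note: luciferase light reporting Pax8 driven TPO promoter activity; plate controls were median of neutral control wells for no effect and mitoxantrone controls for full effect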
# EWS-Fli block = inhibitors of EWS/Fli oncoprotein transcriptional activity | A673 NR0B1-luciferase reporter, viability-normalised | inhibition, % at 12.6 µM | 350,000 compounds, 0.67% hits;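 active = mean inhibition of at least 50% after viability correction, with every replicate also passing that limit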;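 note: firefly luciferase signal divided by Alamar Blue viability fluorescence both relative to DMSO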
# F508del corr = CFTR F508del correction in bronchial cells; 350,000 compounds, 0.36% hits; CFBE cells, YFP halide quenching; stimulated with forskolin plus potentiator P3; % fluorescence drop versus neutral controls; activity (quench increase), % at 7.58 µM; AID 720511;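 active = mean added fluorescence quench of at least 8% versus neutral control, with both replicates also reaching 8%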;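 note: cells transiently co-express mutant CFTR-F508del with the halide-sensitive YFP; corrector assay measuring rescue of mutant channel to the surface after 24 h compound exposure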
# FXN GAA850 act = activators of GAA850 frataxin (FXN) promoter | 360,000 compounds, 0.56% hits | activation, % at 6 µM | HEK293 lucGAA850 FXN promoter luciferase reporter, 24 h; percent of 10 µM SAHA response | AID 540364;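 active = activation above the average of all compounds screened plus 3 SD, cutoff fixed separately per campaign, cut at about 7.5% in these data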;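 note: 0% = DMSO wells and 100% = 10 µM SAHA wells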
# Env fusion inh = blocks HIV Env-driven cell-cell fusion; HeLa-JRFL Env/CEM21 cell fusion, luciferase; inhibition, % at 12.3 µM; 360,000 compounds, 1.1% hits; AID 651610;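 active = mean replicate inhibition score of at least 50 and every replicate individually at or above 50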;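 note: 0% = plate neutral controls and 100% = maraviroc near 300 nM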
# Starred values were filed as active, the others as inactive; ? = inconclusive; · = no result shown; [ ] = remark or other dose.
SMILES,PAX8 reporter,EWS-Fli block,F508del corr,FXN GAA850 act,Env fusion inh
C[C@H](CO)N1C[C@H](C)[C@H](CN(C)Cc2ccccc2)OCc2ccccc2-c2ccccc2C1=O,·,70*,-2,·,·
O=C(N/N=C\c1cc(Br)ccc1O)c1ccc(S(=O)(=O)N2CCCCC2)cc1,11,6,17*,1,·
C[C@@H]1CN([C@@H](C)CO)C(=O)c2cc(NC(=O)Nc3ccc(F)cc3)ccc2O[C@@H](C)CCCCO[C@H]1CN(C)Cc1ccc(Cl)c(Cl)c1,72*,4,-2,·,48[16.7 µM]
CC(Oc1ccccc1)C(=O)NNC(=O)c1ccccn1 (stereo not drawn),75*,13,1,0,·
COc1ccc(NC(=O)Nc2ccc3c(c2)CC(=O)N([C@@H](C)CO)C[C@@H](C)[C@@H](CN(C)Cc2ccc(Oc4ccccc4)cc2)O3)cc1,98*,24,0,·,-10[16.7 µM]
C=CCn1c(C)cc(C2=NNC(=Nc3ccc(C)cc3)SC2)c1C,15,-5,·,3,8
COc1cccc(NC(=O)N(C)C[C@@H]2Oc3cc(-c4ccccc4F)ccc3S(=O)(=O)N([C@H](C)CO)C[C@@H]2C)c1,·,-3,-2,·,14[16.7 µM]
C/C(=N\NC(=O)c1cc(C)nc2ccccc12)c1ccccn1,26,40,2,5,61*
COc1ccc(-n2nnnc2SCC(=O)NCCc2ccccc2)cc1OC,25,0,4,2,8
COc1ccc2c3c(n(C)c2c1)[C@@H](CO)N(C(=O)CC1CC1)CC31CCN(C(=O)C2CC2)CC1,-15,-8,0,·,·
COCc1cc(C)nc(SCC(=O)Nc2nc(C)cs2)c1C#N,-33,62*,0,3,-90
CCN(CC)S(=O)(=O)c1ccc(Oc2ccccc2OC)cc1,-18,-2,3,3,14
NC1=C(Br)C(=O)c2ncccc2C1=O,131*,20,-5,-15,?
CCN1CCC(O)(/C=C/c2ccc(C(C)C)cc2)C(C(=O)/C=C/c2ccc(C(C)C)cc2)C1 (stereo not drawn),64*,56*,-2,2,-18
Cc1cc(SCC(=O)N2CCCC2=O)nc2ccccc12,·,10,0,-1,58*
Cc1ccc(S(=O)(=O)N(C)C[C@@H]2OCCCC[C@@H](C)Oc3ccc(NS(=O)(=O)c4ccc(Cl)cc4)cc3C(=O)N([C@@H](C)CO)C[C@H]2C)cc1,68*,-17,0,·,7[16.7 µM]
C[C@@H]1CN([C@H](C)CO)C(=O)c2cc(NC(=O)Cc3ccccc3)ccc2O[C@@H](C)CCCCO[C@@H]1CN(C)Cc1ccccc1,25,13,0,·,-9[16.7 µM]
Cc1ccc(-c2nc3cc(NC(=O)C(C)C)ccc3o2)cc1,·,·,·,0,·
C[C@H]1CN([C@@H](C)CO)C(=O)Cc2cc(NC(=O)Nc3ccc(C(F)(F)F)cc3)ccc2O[C@H]1CN(C)S(=O)(=O)c1cn(C)cn1,38,54*,2,·,15[16.7 µM]
Cc1ccc(Cl)cc1Nc1nc(-c2sc(NC(=O)c3ccco3)nc2C)cs1,86*,49,2,-9,33
CCc1ccc(OCC(=O)NC(NC(=S)Nc2ccc(Cl)cc2)C(Cl)(Cl)Cl)cc1 (stereo not drawn),82*,19,-2,-7,·
COc1ccc(NC(=O)Nc2ccc3c(c2)CC(=O)N([C@@H](C)CO)C[C@H](C)[C@@H](CN(C)C(=O)Nc2ccccc2)O3)cc1,-7,-3,0,·,·
Cc1ccc2[nH]c(C(=O)N/N=C/c3ccccc3C(=O)O)c(-c3ccccc3)c2c1,22,-3,-1,2,10
O=C(NCCCN1CCOCC1)[C@H]1[C@H](CO)[C@H]2Cn3c(cccc3=O)[C@@H]1N2C(=O)C1CCCCC1,-42,7,-1,·,·
C[C@@H]1CCCCO[C@H](CN(C)Cc2ccc(Cl)c(Cl)c2)[C@H](C)CN([C@@H](C)CO)C(=O)c2cc(NS(=O)(=O)c3ccc(Cl)cc3)ccc2O1,95*,5,3,·,20[16.7 µM]
SMILES,PAX8 reporter,EWS-Fli block,F508del corr,FXN GAA850 act,Env fusion inh
COc1ccc(NC(=O)N2CCCCN3[C@@H](CO)[C@@H](c4ccc(C#Cc5ccccc5)cc4)[C@@H]3C2)cc1,111*,1,-3,·,·
CO[C@H]1CN(C)C(=O)c2ccc(NS(=O)(=O)c3ccccc3C)cc2OC[C@H](C)N(C)C[C@H]1C,1,1,1,·,-8[16.7 µM]
CO[C@@H]1CN(C)C(=O)c2cc(NS(C)(=O)=O)ccc2OC[C@@H](C)N(C(=O)C2CCCCC2)C[C@H]1C,-1,-9,-1,·,·
COc1ccccc1CN1C[C@@H](C)[C@@H](OC)CN(C)C(=O)c2cc(NC(C)=O)ccc2OC[C@@H]1C,-15,-4,0,·,-1[16.7 µM]
C/C=C/c1ccc([C@@H]2[C@@H](CO)N(C(C)=O)[C@H]2CN(CC)C(=O)CC)cc1,5,-2,-3,·,·
CO[C@@H]1CN(C)C(=O)c2ccc(NC(=O)Nc3cc(F)ccc3F)cc2OC[C@@H](C)N(C(=O)c2cnccn2)C[C@@H]1C,·,0,0,·,·
O=C(NCC[C@H]1CC[C@H](NS(=O)(=O)c2ccc(Cl)cc2)[C@@H](CO)O1)Nc1ccc(F)cc1,-3,-15,0,·,·
C[C@@H]1CN([C@H](C)CO)S(=O)(=O)c2ccc(C#CC3CC3)cc2O[C@H]1CN(C)C(=O)c1cccnc1,·,-4,-2,·,0[16.7 µM]
C[C@@H]1CN([C@H](C)CO)S(=O)(=O)c2ccc(C#Cc3ccccn3)cc2O[C@H]1CN(C)C(=O)C1CC1,·,8,7,·,-4[16.7 µM]
C[C@H](CO)N1C[C@H](C)[C@@H](CN(C)S(=O)(=O)c2ccc(F)cc2)Oc2ccc(NC(=O)Nc3ccc(C(F)(F)F)cc3)cc2CC1=O,-31,-6,4,·,101*[16.7 µM]
COC/C=C/C1=CC2=CC(=O)C(C)(OC(=O)c3cnc4ccccc4n3)C(=O)C2=CN1c1ccccc1 (stereo not drawn),67*,9,4,·,8
O=C(CCCC(=O)OCC(Cl)=C(Cl)Cl)Nc1ccc(F)cc1,103*,4,-1,-2,·
O=C(NCC1CC1)[C@H]1[C@H](CO)[C@H]2Cn3c(ccc(-c4ccccc4F)c3=O)[C@@H]1N2Cc1cncnc1,-26,3,2,·,·
Cc1noc(C)c1S(=O)(=O)Nc1ccc2c(c1)C(=O)N([C@@H](C)CO)C[C@H](C)[C@@H](CN(C)C(=O)Nc1ccccc1)OCCCC[C@H](C)O2,5,29,-1,·,-15[16.7 µM]
C[C@H](CO)N1C[C@H](C)[C@H](CN(C)S(=O)(=O)c2cccs2)Oc2ncc(/C=C/c3ccccc3)cc2C1=O,·,-5,0,·,44[16.7 µM]
COc1ccc(C2=NOC(C(=O)NCc3ccc(F)cc3)C2)cc1OC (stereo not drawn),·,48,8.7*,4,·
O=C(Nc1c(Cl)cccc1Cl)Oc1cccc2cccnc12,73*,26,0,·,?
C[C@@H]1CN([C@H](C)CO)C(=O)c2cccc(NC(=O)c3cnccn3)c2O[C@H]1CN(C)Cc1ccccc1,5,2,3,·,64*[16.7 µM]
O=C(C[C@H]1CC[C@H](NC(=O)NC2CCCCC2)[C@H](CO)O1)NCc1ccc(F)cc1,-5,-3,-2,·,-4[16.7 µM]
